Assay type in all cases: functional
In assay [1] the test system is Plasmodium falciparum. Nature of the assay: GSK_TCMDC: Inhibition of Plasmodium falciparum 3D7 in whole red blood cells, using parasite LDH activity as an index of growth. Test compounds present at 2uM.
The subject of assay [2] is Plasmodium falciparum. Nature of the assay: GSK_TCMDC: Inhibition of Plasmodium falciparum Dd2 in whole red blood cells, using parasite LDH activity as an index of growth. Test compounds present at 2uM.
The test system of another assay is HepG2. Nature of the assay: GSK_TCMDC: Percent inhibition of human HepG2 cell line. Test compounds present at 10uM.

This passage reports Inhibition results from ChEMBL document CHEMBL1157539, “Thousands of chemical starting points for antimalarial lead identification” (Nature, 2010).

Usually Inhibition stands for the change of the read-out against control, counted positive when it falls. Read a high Inhibition as strong suppression. Consider `COc1cc2nc(N3CCC(CNC(=O)c4ccc(-c5ccc(Cl)cc5)cc4)CC3)nc(N)c2cc1OC`, for which the Inhibition in the assay with Plasmodium falciparum [1] is recorded as 100%; in the assay on Plasmodium falciparum [2], 100%; with HepG2 it was 99%.
Consider `CCC1(c2ccccc2)N=C(N)N(CCCc2ccccc2)C1=O` (stereo unspecified), for which the Inhibition with Plasmodium falciparum [1] stood at 90%; in the assay on Plasmodium falciparum [2], 96%; in the assay on HepG2, 17%.
The matching figures for `O=C(O)C(F)(F)F.c1cncc(CCNCc2ccc(-c3ccc(CNC4Cc5ccccc5C4)cc3)cc2)c1`: 92%, 29% and 32%.
On to `CCCOc1cc(NC(=O)Nc2ccnc3ccccc23)cc(OCCC)c1.Cl`, for which the Inhibition with Plasmodium falciparum [1] is 100%; with Plasmodium falciparum [2], 98%; with HepG2 it was 6%.
For the compound `O=C(Nc1ccc(C(F)(F)F)cc1)c1ccc(S(=O)(=O)NCC2CCCN(CC3CCCCC3)C2)cc1.O=C(O)C(F)(F)F` (stereo unspecified), the Inhibition was 93% in the assay on Plasmodium falciparum [1], 0% in the assay on Plasmodium falciparum [2] and 44% in the assay with HepG2.
Consider `O=C(O)C(F)(F)F.O=S(=O)(NCCN1CCCC1)c1ccc(-c2ccc(CNCc3ccsc3)cc2)cc1`, for which the Inhibition with Plasmodium falciparum [1] was 95%; in the assay on Plasmodium falciparum [2] it was 36%; in the assay on HepG2 it was 44%.
As to `CCCCCCN1CCN(Cc2cccc(NC(=O)c3cc4ccccc4s3)c2)CC1.O=C(O)C(F)(F)F`, the values for the Inhibition in the assay with Plasmodium falciparum [1], in the assay with Plasmodium falciparum [2] and with HepG2 were 93%, 68% and 20%, respectively.
In the case of `O=C(NC1CCN(Cc2ccccc2)CC1)c1csc2nc(-c3ccc(Cl)cc3)cn12`, the Inhibition was found to be 98% in the assay on Plasmodium falciparum [1], 14% in the assay on Plasmodium falciparum [2] and 19% in the assay on HepG2.
The matching figures for `Cc1cc(C2CCN(CCCCNC(=O)c3ccc(-c4ccc(C(F)(F)F)cc4)cc3)CC2)c(C)cc1OCCOC1CCCCO1` (stereo unspecified): 95%, 5% and 30%.
Consider `Clc1nc2ccccn2c1C=Cc1ccc2ccccc2n1`, for which the results for the Inhibition with Plasmodium falciparum [1], in the assay with Plasmodium falciparum [2] and with HepG2 were 86%, 75% and 0%, respectively.
For `CC1CN(c2cc(=O)n(Cc3ccc(NC(=O)Nc4ccc(-c5ccccc5)cc4)cc3)cn2)CC(C)N1.O=C(O)C(F)(F)F` (stereo unspecified), the Inhibition in the assay on Plasmodium falciparum [1] was 87%; in the assay with Plasmodium falciparum [2], 20%; in the assay with HepG2, 0%.
In the case of `O=C(Cc1ccccc1)NC(CCN1CCC(N(C2CC2)S(=O)(=O)c2cccc(C(F)(F)F)c2)CC1)c1ccc(Cl)c(Cl)c1` (stereo unspecified), the values for the Inhibition in the assay on Plasmodium falciparum [1], in the assay on Plasmodium falciparum [2] and with HepG2 were 85%, 27% and 19%, respectively.
`COc1ccc(Oc2ccc(-c3c(C)[nH]c(C)c(Cl)c3=O)cc2)cc1`: the Inhibition in the assay with Plasmodium falciparum [1] amounted to 97%; with Plasmodium falciparum [2] it was 97%; in the assay with HepG2, 0%.
As to `Cc1cccc2nc(-c3ccc(-c4cccc(CN5CCN(CCO)CC5)c4)cc3)[nH]c12.O=C(O)C(F)(F)F`, the Inhibition was found to be 100% in the assay on Plasmodium falciparum [1], 55% with Plasmodium falciparum [2] and 20% in the assay with HepG2.
Turning to `Nc1nonc1-c1nc2c(-c3cccc(Cl)c3)nccc2n1CCCNC(=O)Cc1ccc(Cl)cc1`, the values for the Inhibition in the assay on Plasmodium falciparum [1], with Plasmodium falciparum [2] and with HepG2 were 94%, 92% and 0%, respectively.
As to `O=C(C=Cc1ccc(Cl)c(Cl)c1)NCCCCCN1CCCC(CCCNC(=O)c2sc3ccccc3c2Cl)C1` (stereo unspecified), the Inhibition was 88% in the assay on Plasmodium falciparum [1], 32% in the assay on Plasmodium falciparum [2] and 82% in the assay with HepG2.
For the compound `CC(=O)COc1c(C2CCN(CCCCNC(=O)c3ccc(-c4ccc(C(F)(F)F)cc4)cc3)CC2)ccc2c1CCCC2`, the results for the Inhibition in the assay on Plasmodium falciparum [1], in the assay with Plasmodium falciparum [2] and in the assay on HepG2 were 99%, 53% and 100%, respectively.
Take `c1ccc2c(NCCc3c[nH]cn3)c3ccccc3nc2c1`: the Inhibition in the assay with Plasmodium falciparum [1] was determined as 91%; in the assay on Plasmodium falciparum [2] it was 0%; with HepG2 it was 20%.
The matching figures for `COc1cccc(CNC(=O)c2cnc(N3CCN(c4ccncc4)CC3)c(Cl)c2)c1.O=C(O)C(F)(F)F`: 89%, 12% and 25%.
Turning to `CC(C)CCN1CCCN(Cc2cccc(NC(=O)c3cc4ccccc4s3)c2)CC1.O=C(O)C(F)(F)F`, the Inhibition with Plasmodium falciparum [1] was 96%; in the assay with Plasmodium falciparum [2] it was 8%; in the assay with HepG2 it was 34%.
`O=C(N[C@@H](Cc1ccccc1)C(=O)NCCN1CCCCC1)c1ccc(O)c(-c2ccc(Cl)c(Cl)c2)c1`: the Inhibition in the assay on Plasmodium falciparum [1] was 99%; with Plasmodium falciparum [2], 97%; in the assay on HepG2 it was 6%.
`CCCS(=O)(=O)c1nc(S(=O)(=O)c2ccc(Cl)cc2)c(N2CCCCC2)s1`: the results for the Inhibition with Plasmodium falciparum [1], with Plasmodium falciparum [2] and with HepG2 were 87%, 34% and 3%, respectively.
For the compound `COc1ccc(N2C(=O)C3C(C2=O)C2(C)c4ccccc4C3(C)c3ccccc32)c([N+](=O)[O-])c1` (stereo unspecified), the Inhibition is on record as 99% in the assay with Plasmodium falciparum [1], 54% in the assay on Plasmodium falciparum [2] and 11% in the assay on HepG2.
As to `CC(C)C[C@H](NC(=O)[C@H](Cc1ccccc1)NC(=O)CCN1C(=O)COc2ccc(C(=O)O)cc21)C(=O)NC(CC1CCCCC1)C(O)CC(=O)NCCCn1ccnc1.Cl.O` (stereo partly specified), the Inhibition in the assay with Plasmodium falciparum [1] amounted to 99%; with Plasmodium falciparum [2], 0%; in the assay on HepG2, 0%.
Consider `COCCn1c(-c2cccc(Cl)c2)nn(-c2ccc([N+](=O)[O-])cc2C#N)c1=S`, for which the Inhibition is 100% in the assay with Plasmodium falciparum [1], 100% in the assay on Plasmodium falciparum [2] and 7% in the assay with HepG2.
Take `CCN1CCN(CCCNc2c3ccc(Cl)cc3nc3ccc(O)cc23)CC1`: the Inhibition is 100% in the assay with Plasmodium falciparum [1], 1% in the assay on Plasmodium falciparum [2] and 32% in the assay with HepG2.
`O=C(NCCOc1ccccc1)[C@H](Cc1ccccc1)Nc1ccnc(NCC2CCCCC2)n1.O=C(O)C(F)(F)F`: the Inhibition in the assay with Plasmodium falciparum [1] is listed as 96%; with Plasmodium falciparum [2] it was 73%; in the assay with HepG2, 80%.
